Pf growth 96h: P. falciparum growth inhibition at 96 hours; AID 504834; P. falciparum luciferase reporter growth, 96 h; Potency, µM (titrated, usually from 28.7 µM), most hits filed as inhibitors; hit rate 6.9% among 320,000
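P. falciparum expressing integrated firefly luciferase grown in erythrocytes (2% hematocrit, 0.05% parasitemia final) with compounds for 96 hours at 37 C, 5% CO2. Growth inhibition read as loss of luminescence after adding luciferase detection reagent.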
Pf growth 48h: P. falciparum growth inhibition at 48 hours (one generation). P. falciparum luciferase growth in erythrocytes, 48 h. Potency, µM (highest dose often 28.7 µM), usual class: inhibitors. hit rate 5.9% among 310,000. AID 504832
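Here the parasites carry a stable luciferase gene and grow inside erythrocytes in Albumax-based RPMI medium with compound for one erythrocytic cycle. Activity is scored as loss of luminescent signal.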
AMA1-RON2 inh: inhibitors of Plasmodium falciparum AMA1-RON2 interaction. AlphaScreen AMA1-biotinylated RON2 peptide binding. Potency, µM (highest dose often 58.2 µM), usual class: inhibitors. hit rate 0.2% among 360,000. AID 720542; note: nearly all actives have a fitted effect of over 45% in size
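AMA1 (3D7) with his tag at 25 nM final met compounds first, then biotinylated RON2 peptide at 25 nM; detection used donor plus acceptor beads, 10 µg/mL apiece, read by AlphaScreen after 30 min at room temperature.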
HCV inh: HCV inhibition | Huh7.5.1 HCVcc-Cre infection, luciferase reporter, 44 h | Potency, µM (titrated, usually from 41.8 µM), hits mostly inhibitors | hit rate 3.4% among 340,000 | AID 651820
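Luciferase read-out (15 sec integration) after a 15 min room-temperature substrate step quantifies HCVcc-Cre infection. Cells, 1,000 per well, had compound added 4 h post-plating, then virus at ~0.5 moi, and were cultured 44 h.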
Large screens that a line does not name were inactive. The list is not random: actives were taken first. Their share in the collection is about 11%. Calls come from the whole dose curve; as a rule, active = well fitted curve in the direction sought with a large enough effect; inconclusive = small, poorly fitted or top-dose-only effect, or another doubt; inactive = no such curve, though single readings can be large; an effect the other way counts as inactive or inconclusive.

Nc1nc2ccc(Cl)cc2cc1C(=O)NCc1ccc(Oc2ccccc2)cc1	none (no result: Pf growth 96h, Pf growth 48h, HCV inh)
O=C1C(C2=C(O)c3ccccc3C2=O)=Nc2ccccc21	HCV inh 10µM
CCOCCCNC(=S)Nc1ccc2nc(N3CCOCC3)cc(C)c2c1	Pf growth 96h 15µM
COc1ccccc1-n1c(SCC(=O)Nc2cc(C)on2)nc2c(c1=O)SCC2	Pf growth 96h inconclusive, Pf growth 48h inconclusive
Cc1cccc(CN2C(=O)N/C(=C/c3cc(C)n(-c4ccccn4)c3C)C2=O)c1	Pf growth 48h 13µM, HCV inh 1.8µM (no result: Pf growth 96h)
O=c1[nH]n2c(=O)c3c([nH]c2c1N=Nc1cccc(Cl)c1)CCC3	Pf growth 96h inconclusive
Cc1ccccc1N=Cc1cccc(O)c1O	Pf growth 48h inconclusive
Cc1nc2ccccc2c2ncccc12	Pf growth 96h inconclusive
CCOc1ccc(CCNC(=O)c2ccccc2OCc2c(C)noc2C)cc1OCC	Pf growth 96h inconclusive, Pf growth 48h inconclusive, HCV inh 7.1µM
Brc1ccc(N=Nc2ccc3ccccc3n2)cc1	Pf growth 96h inconclusive, Pf growth 48h 0.33µM, AMA1-RON2 inh inconclusive
COC(=O)c1cc(C)[nH]c2c(C)cc3nc4ccccc4c3c12	Pf growth 96h inconclusive, Pf growth 48h inconclusive, HCV inh 10µM
Cc1cc(-c2ccc(C)c(S(=O)(=O)N3CCN(c4ccc(F)cc4)CC3)c2)on1	Pf growth 96h inconclusive, Pf growth 48h inconclusive, HCV inh inconclusive
CN(c1cccc(Cl)c1)S(=O)(=O)c1cccc(C(=O)NC2=NCCS2)c1	Pf growth 96h inconclusive, Pf growth 48h inconclusive
COc1ccc(CC(=O)NNC(=O)c2cccs2)cc1	Pf growth 96h 2.94µM
Cc1nc([N+](=O)[O-])cn1CC(=O)Nc1ccc(F)c(Cl)c1	Pf growth 96h inconclusive
O=C(O)C(CCc1ccccc1)(Cc1ccccc1)C(=O)O	none (no result: Pf growth 96h, Pf growth 48h)
Cc1ccnc(NC(=O)c2ccc(Cl)c(S(=O)(=O)N3CCCC3)c2)c1	Pf growth 96h inconclusive, HCV inh inconclusive
CCOC(=O)C(C)Sc1cc(CS(=O)(=O)c2ccccc2)nc(-c2ccccc2)n1 (stereo unspecified)	Pf growth 96h 10µM, HCV inh inconclusive
C[C@]12CC[C@H](O)C[C@H]1CC[C@@H]1[C@@H]2C[C@@H](O)[C@]2(C)[C@@H](C3=CC(=O)OC3)CC[C@]12O	HCV inh 0.56µM
COc1ccc(OC)c(Nc2nc(NCc3ccco3)nc(N)c2[N+](=O)[O-])c1	Pf growth 96h inconclusive, Pf growth 48h inconclusive
Cc1cc(NC(=O)c2cccc(S(=O)(=O)N3CCCCC3)c2)no1	Pf growth 48h inconclusive (no result: HCV inh)
CCN(c1ccccc1)S(=O)(=O)c1ccc(OC)c(NC(=O)c2cc(Cl)ccn2)c1	Pf growth 96h 6.6µM, Pf growth 48h inconclusive
Cc1cc(N2CCN(C(=O)c3ccco3)CC2)n2nc(-c3cccc(F)c3)cc2n1	Pf growth 96h inconclusive, Pf growth 48h inconclusive, HCV inh 10µM
CN(C)C(=O)NC(Nc1ccc(Cl)cc1Cl)C(Cl)(Cl)Cl (stereo unspecified)	HCV inh inconclusive
O=C(O)/C=C/C(=O)Nc1ccccc1-c1ccccc1NC(=O)/C=C/C(=O)O	Pf growth 96h inconclusive
CN(CC(=O)Nc1cc(Cl)ccc1-n1cncn1)Cc1ccccc1N1CCOCC1	none (no result: Pf growth 96h, Pf growth 48h, HCV inh)
C[C@@H]1CC=C[C@H]2[C@H]1C(=O)N(Cc1ccccc1)[C@H]2c1ccc(Br)cc1F	Pf growth 48h inconclusive, HCV inh inconclusive
CC(C)C1C(C#N)=C(N)Oc2n[nH]c(-c3ccccc3)c21 (stereo unspecified)	none
O=C1Nc2ccccc2Nc2ccc([N+](=O)[O-])cc21	none
Cc1nc(=S)c2ccccc2[nH]1	HCV inh inconclusive (no result: Pf growth 48h)
CCCCNc1c(-c2ccc(OC)c(SC(C)CC)c2)nc2cc(C)ccn12 (stereo unspecified)	HCV inh 7.08µM (no result: Pf growth 96h, Pf growth 48h)
CCN(CC)CCCNC(=O)c1cc(-c2ccc(Cl)c(Cl)c2)on1	Pf growth 48h 10.4µM, HCV inh 1.41µM
CCC(C)(C)C1CCc2[nH]nc(C(=O)NCCCNC(=O)OC(C)(C)C)c2C1 (stereo unspecified)	Pf growth 48h 9.3µM
CC(C)NC(=O)Cn1c(SCC(=O)NC2CCCC2)nc2ccccc21	none
COc1ccccc1CNC(=O)COC(=O)COc1ccccc1Cc1ccccc1	none
COc1cccc(-c2csc(N3CCN(C(=S)Nc4ccccc4OC)CC3)n2)c1	Pf growth 96h inconclusive, Pf growth 48h inconclusive, HCV inh inconclusive
C=CCn1c(SCc2cc(=O)n3ccsc3n2)nc2scc(C3CC3)c2c1=O	Pf growth 96h 4.1µM, Pf growth 48h inconclusive, HCV inh inconclusive
CCc1cccc(C)c1NC(=O)c1ccc(CN2CCc3ccccc3C2)cc1	Pf growth 96h 1.5µM, Pf growth 48h 4.7µM, HCV inh inconclusive
CC(O)Cn1c(N2CCCC2)nc2c1c(=O)n(C)c(=O)n2C (stereo unspecified)	none
OCCN1CCN(c2nc(-c3ccccc3O)nc3ccccc23)CC1	Pf growth 96h inconclusive, HCV inh 22µM
CCC1(C)Cc2nc3[nH]c(=S)n(-c4ccccc4)c(=O)c3cc2CO1 (stereo unspecified)	Pf growth 96h 7.38µM
COc1cc(OC)c2ccc(=O)oc2c1C(CC(=O)N1CCCC1)c1ccc2c(c1)OCO2 (stereo unspecified)	Pf growth 96h inconclusive, Pf growth 48h 9.3µM
CCn1nc(C)c(CNC(=O)c2cc(COc3cncc(Cl)c3)on2)c1C	Pf growth 48h inconclusive, HCV inh inconclusive
O=C(CN1CCCC1)N1c2ccccc2Sc2ccc(Cl)cc21	none
O=C1NC[C@H](Cc2ccccc2)N(C[C@@H]2CCCN2C[C@H](Cc2ccc(O)cc2)N2C[C@H](Cc3ccc(O)cc3)N(CCc3ccccc3)C(=O)C2=O)C1=O	none (no result: Pf growth 96h, Pf growth 48h, HCV inh)
c1cncc(-c2nc(NCC3CCCO3)c3ccccc3n2)c1 (stereo unspecified)	Pf growth 96h inconclusive, Pf growth 48h inconclusive, HCV inh inconclusive
O=c1c(C/C=C/c2ccccc2)c(O)ccn1CCc1c[nH]c2ccccc12	none
CC(NC(=O)COC(=O)c1ccc(N(C)C)cc1)c1ccccc1 (stereo unspecified)	Pf growth 48h 11.7µM, HCV inh inconclusive
Cc1cccc(OCc2nc(-c3nonc3N)no2)c1C	Pf growth 96h inconclusive
COc1ccc(Nc2nc(N)nc(CN3CCC(Cc4ccccc4)CC3)n2)cc1	Pf growth 48h 5.86µM, HCV inh inconclusive
COc1cccc(C2Nc3c(F)cc(Br)cc3C3C=CCC32)c1OC (stereo unspecified)	Pf growth 96h 12µM, Pf growth 48h 9.3µM
O=C(C1Cc2ccccc2CN1C(=O)c1ccccc1)N1CCN(c2ccccc2)CC1 (stereo unspecified)	Pf growth 96h 4.15µM, Pf growth 48h inconclusive
COc1cccc(CN(C)CC2CCCN(CCc3ccccc3C)C2)c1 (stereo unspecified)	Pf growth 96h inconclusive, HCV inh 11µM
COc1ccc(N2CCN(C(=O)C3Cc4ccccc4CN3C(=O)c3ccco3)CC2)cc1 (stereo unspecified)	Pf growth 96h inconclusive, Pf growth 48h 8.28µM
CCOc1ccccc1NC(=O)c1ccc2c(c1)C(=O)N(CC1CCCO1)C2=O (stereo unspecified)	Pf growth 96h 15µM
